# In PubChem BioAssay:
# Values joined by “and” are separate entries in the source; they are usually repeats but may differ in a detail not shown here. Identical values can stand only once. Results filed as inconclusive are left out. Active and inactive are the calls of the source.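 Rule for the calls, unless noted: active = normalized viability below 100% at a tested concentration; inactive = the rest.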
# Legend:
# [1] = viability loss in pontine glioma line – cell-based, JHH-DIPG-1, MIPE4.0, CellTiter-Glo, qHTS, dose response (AID 1347062; cut-off not given, nearly all actives have AC50 up to about 27 µM;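 note: cells exposed to compound for two days before readout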); conditions: JHH-DIPG-1 viability, CellTiter-Glo ATP luminescence
# [2] = viability loss in pontine glioma line – cell-based, SU-DIPG-IV, MIPE4.0, CellTiter-Glo, qHTS, dose response (AID 1347063; cut-off not given, nearly all actives have AC50 up to about 30 µM;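 note: compound exposure lasted 48 hours before the viability readout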); conditions: CellTiter-Glo ATP luminescence
# [3] = viability loss in pontine glioma line – cell-based, SU-DIPG-XXV, MIPE5.0, CellTiter-Glo, qHTS, dose response (AID 1347065; cut-off not given, nearly all actives have AC50 up to about 26 µM;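 note: cells exposed to compound for 48 hours before ATP readout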); conditions: CellTiter-Glo ATP luminescence
# [4] = viability loss in pontine glioma line – cell-based, SU-DIPG-XIII, MIPE4.0, CellTiter-Glo, qHTS, dose response (AID 1347061; cut-off not given, nearly all actives have AC50 up to about 37 µM;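 note: cells exposed to compound for 48 hours before readout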); conditions: CellTiter-Glo ATP luminescence
# [5] = growth inhibition of DIPG cells – cell-based, MIPE4.0 library, CellTiter-Glo luminescence, qHTS (AID 1347066; cut-off not given, nearly all actives have AC50 up to about 30 µM;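 note: cells exposed to compound for 48 hours before readout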); conditions: SU-DIPG-VI viability, CellTiter-Glo ATP luminescence
# [6] = growth inhibition of DIPG cells – cell-based, MIPE5.0 library, qHTS (AID 1347068; cut-off not given, nearly all actives have IC50 up to about 30 µM); conditions: SU-DIPG-XXV viability
# [7] = viability loss with induced miR-34 in A549 – imaging, A549 dox-inducible miR-34, nuclei and caspase counts, primary screen (AID 1347080;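 active = compounds whose cell count with miR-34 switched on is under 0.7 times the count with it off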); conditions: A549 miR-34 inducible, Hoechst nuclei count, 48 h
# [8] = compounds altering HSF1 focus formation in cells – imaging, Selleck Cancer Library (AID 1347162; in the data active = plate-normalised HSF1 focus index below about 0.46); conditions: human cells, HSF1 nuclear foci imaging, at 10 µM; SSMD: measured here: HSF1 foci SSMD mean; cell count: measured here: cell number; plate-normalised HSF1 focus index: stronger effect = lower value
# [9] = MELAS cybrid and Rieske KO viability enhancers – cell-based, MELAS cybrids, Rieske KO mouse fibroblasts, CellTiter-Glo, primary screen (AID 1508586;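 active = mean z-score across replicates of 1.96 or higher in either the MELAS or the Rieske mutant cell line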;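 note: z relative to plate mean and SD of compound and empty wells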); conditions: low glucose
# [10] = drug combination growth inhibition, ovarian cancer – cell-based, oncology-focused library, rucaparib conditional, profiling panel (AID 1508598); conditions: patient-derived ovarian cancer cells, CellTiter-Glo viability, 144 h, stronger effect = lower value
# [11] = growth inhibition, single agent or in combination, cell-based, chromothripsis tumors, cisplatin or BGB combos (AID 1671449; in the data active = inhibition above about 80%;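 note: cells exposed for 96 hours; 0% = vehicle DMSO and 100% = killing by high DMSO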); conditions: LFS_MB_P medulloblastoma cells
# [12] = growth inhibition, single agent and combos, cell-based, chromothripsis tumors, cisplatin or BGB combos (AID 1671450; in the data active = inhibition above about 80%;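 note: cells exposed to compound for four days; 0% = vehicle DMSO and 100% = cell killing by high DMSO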); conditions: HDN33 neuroblastoma cells, stronger effect = higher value
# [13] = growth inhibition, single agents and combos, ICB984, cell-based, cisplatin or BGB combos, synergistic combos for chromothripsis tumors (AID 1671451; call rule not given here;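 note: cells exposed for 96 hours before readout; 0% = vehicle DMSO and 100% = killing by high DMSO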); conditions: ICB984 medulloblastoma cells, drug combinations, stronger effect = higher value
compound,measurement,setting,value
CC(C)(N)c1ccc(-c2nc3ccccc3nc2-c2ccccc2)cc1,AC50,[1],23.5 µM (active)
same,AC50,[2],26.4 µM (active)
same,AC50,[3],23.5 µM (active)
CN(C)Cc1ccc(-c2nc3cccc4c3n2CCNC4=O)cc1,AC50,[4],18.7 µM (active)
same,outcome,[5],inactive
same,outcome,[6],inactive
same,fold change,"[7]; stronger effect = lower value, cell number ratio, induced over uninduced",0.89 (inactive)
same,fold change,[7]; measured here: relative caspase fold change +Dox/-Dox,1.02
same,cell count,"[7]; measured here: total cells with miR-34 induction, stronger effect = lower value",6740
same,cell count,[7]; measured here: total cells without miR-34 induction,7560
same,SSMD,[8],-0.246
same,cell count,[8],7430
same,plate-normalised HSF1 focus index,[8],0.994 (inactive)
same,z-score,"[9]; MELAS cybrid survival, CellTiter-Glo 48 h, stronger effect = higher value",-0.319 (inactive)
same,z-score,"[9]; Rieske KO mouse fibroblast survival, CellTiter-Glo 72 h",-0.0135
same,viability,"[10]; at 0.000305 µM, OCI-C5x cells, with rucaparib 10 µM, 100% = cells with rucaparib alone",114% (inactive)
same,viability,"[10]; at 0.000305 µM, OCI-C5x cells, without rucaparib",127% (inactive)
same,viability,"[10]; at 0.000305 µM, OCI-P5x cells, with rucaparib 20 µM, 100% = cells with rucaparib alone",98.3% (active)
same,viability,"[10]; at 0.000305 µM, OCI-P5x cells, without rucaparib",118% (inactive)
same,viability,"[10]; at 0.00122 µM, OCI-C5x cells, with rucaparib 10 µM, 100% = cells with rucaparib alone",111% (inactive)
same,viability,"[10]; at 0.00122 µM, OCI-C5x cells, without rucaparib",142% (inactive)
same,viability,"[10]; at 0.00122 µM, OCI-P5x cells, with rucaparib 20 µM, 100% = cells with rucaparib alone",98.2% (active)
same,viability,"[10]; at 0.00122 µM, OCI-P5x cells, without rucaparib",119% (inactive)
same,viability,"[10]; at 0.00488 µM, OCI-C5x cells, with rucaparib 10 µM, 100% = cells with rucaparib alone",109% (inactive)
same,viability,"[10]; at 0.00488 µM, OCI-C5x cells, without rucaparib",121% (inactive)
same,viability,"[10]; at 0.00488 µM, OCI-P5x cells, with rucaparib 20 µM, 100% = cells with rucaparib alone",102% (inactive)
same,viability,"[10]; at 0.00488 µM, OCI-P5x cells, without rucaparib",115% (inactive)
same,viability,"[10]; at 0.0195 µM, OCI-C5x cells, with rucaparib 10 µM, 100% = cells with rucaparib alone",110% (inactive)
same,viability,"[10]; at 0.0195 µM, OCI-C5x cells, without rucaparib",128% (inactive)
same,viability,"[10]; at 0.0195 µM, OCI-P5x cells, with rucaparib 20 µM, 100% = cells with rucaparib alone",97% (active)
same,viability,"[10]; at 0.0195 µM, OCI-P5x cells, without rucaparib",111% (inactive)
same,viability,"[10]; at 0.0781 µM, OCI-C5x cells, with rucaparib 10 µM, 100% = cells with rucaparib alone",112% (inactive)
same,viability,"[10]; at 0.0781 µM, OCI-C5x cells, without rucaparib",136% (inactive)
same,viability,"[10]; at 0.0781 µM, OCI-P5x cells, with rucaparib 20 µM, 100% = cells with rucaparib alone",89.9% (active)
same,viability,"[10]; at 0.0781 µM, OCI-P5x cells, without rucaparib",107% (inactive)
same,viability,"[10]; at 0.313 µM, OCI-C5x cells, with rucaparib 10 µM, 100% = cells with rucaparib alone",117% (inactive)
same,viability,"[10]; at 0.313 µM, OCI-C5x cells, without rucaparib",118% (inactive)
same,viability,"[10]; at 0.313 µM, OCI-P5x cells, with rucaparib 20 µM, 100% = cells with rucaparib alone",88.6% (active)
same,viability,"[10]; at 0.313 µM, OCI-P5x cells, without rucaparib",101% (inactive)
same,viability,"[10]; at 1.25 µM, OCI-C5x cells, with rucaparib 10 µM, 100% = cells with rucaparib alone",109% (inactive)
same,viability,"[10]; at 1.25 µM, OCI-C5x cells, without rucaparib",121% (inactive)
same,viability,"[10]; at 1.25 µM, OCI-P5x cells, with rucaparib 20 µM, 100% = cells with rucaparib alone",88.7% (active)
same,viability,"[10]; at 1.25 µM, OCI-P5x cells, without rucaparib",92.1% (active)
same,viability,"[10]; at 5 µM, OCI-C5x cells, with rucaparib 10 µM, 100% = cells with rucaparib alone",120% (inactive)
same,viability,"[10]; at 5 µM, OCI-C5x cells, without rucaparib",114% (inactive)
same,viability,"[10]; at 5 µM, OCI-P5x cells, with rucaparib 20 µM, 100% = cells with rucaparib alone",78.4% (active)
same,viability,"[10]; at 5 µM, OCI-P5x cells, without rucaparib",83.9% (active)
same,inhibition,"[11]; at 0.5 µM, stronger effect = higher value",-24.1% (inactive) and -21.5% (inactive)
same,inhibition,"[11]; measured here: combination with BGB IC20, at 0.005 µM",-9.73% and -22%
same,inhibition,"[11]; measured here: combination with BGB IC40, at 0.005 µM",64% and -31.1%
same,inhibition,"[11]; measured here: combination with BGB IC40, at 0.05 µM",-13% and -56%
same,inhibition,"[11]; measured here: combination with cisplatin, at 0.5 µM, stronger effect = higher value",-37.5% and -16.8%
same,inhibition,"[11]; measured here: combination with cisplatin, at 5 µM, stronger effect = higher value",-29.7% and -74.4%
same,inhibition,"[12]; BGB combo, at 5 µM",-26.8% and -18.6%
same,inhibition,[12]; at 0.5 µM,-1.23% (inactive) and -27.1% (inactive)
same,inhibition,"[12]; cisplatin combo, at 5 µM",6.93% and -10.3%
same,inhibition,"[12]; measured here: with BGB IC20 combination, at 0.5 µM",-13.1% and -21.5%
same,inhibition,"[12]; measured here: with cisplatin IC20 combination, at 0.5 µM",15.7% and -26.9%
same,inhibition,"[12]; single agent, at 5 µM",-4.63% and 68.3%
same,inhibition,"[13]; BGB IC20 combo, at 0.005 µM",-1.21% and 16.5%
same,inhibition,"[13]; BGB IC40 combo, at 0.005 µM",-19.6% and -25.1%
same,inhibition,"[13]; BGB IC40 combo, at 0.05 µM",-33.7% and -42.1%
same,inhibition,[13]; at 0.5 µM,-15.4% (inactive) and -23.9% (inactive)
